# Screens deposited in PubChem by National Center for Advancing Translational Sciences (NCATS).
# A selection: hits, their analogues and other compounds. The true share with any hit is near 2.2%.
# LDHA inh: inhibitors of human lactate dehydrogenase A; purified LDHA, NADH/diaphorase-resazurin fluorescence; hits give low values; activity change, % (values are at about 110 or 230 µM); P00338; 480,000 tested, 0.15% active; AID 1347041; in the data active means activity change below about -30%; inconclusive means mostly about -25% to -30%;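 further: plate controls were DMSO wells for no effect and wells without enzyme for full effect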
#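 Human LDH5 at 2 nM final in Tris HCl pH 7.4 with 0.06 mM NADH and 0.2 mM pyruvate, reacted 5 minutes at room temperature. Remaining NADH coupled via diaphorase/resazurin; resorufin fluorescence read at 0 and 20 minutes, normalized to enzyme-free and DMSO wells.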
# ATXN viability: viability counter-screen for ATXN expression inhibitors | S2 cells (HEK-293 line with an ATXN2-luciferase reporter) viability, CellTiter-Fluor protease fluorescence, 24 h | Potency, µM (doses to about 56.7 µM), hits mostly cytotoxic | 400,000 tested, 0.49% active | AID 651635; further: potency means the concentration at half of the fitted maximal effect; nearly all actives have a fitted effect of over 40% in size
# IDH1 R132H inh: blocks human mutant IDH1 R132H enzyme | O75874 | IDH1-R132H enzyme, NADPH consumption, diaphorase/resazurin fluorescence | Potency, µM (highest dose often 76.6 µM), without a hit: top-dose activity change, negative = inhibition, hits mostly inhibitors | 390,000 tested, 0.093% active | AID 602179; further: potency means the concentration at half of the fitted maximal effect; on the % scale 0 is the no-effect control and ±100 the full control effect; nearly all actives have a fitted effect of over 65% in size
# Target sequence (O75874 whole entry R132H, stated change not applied): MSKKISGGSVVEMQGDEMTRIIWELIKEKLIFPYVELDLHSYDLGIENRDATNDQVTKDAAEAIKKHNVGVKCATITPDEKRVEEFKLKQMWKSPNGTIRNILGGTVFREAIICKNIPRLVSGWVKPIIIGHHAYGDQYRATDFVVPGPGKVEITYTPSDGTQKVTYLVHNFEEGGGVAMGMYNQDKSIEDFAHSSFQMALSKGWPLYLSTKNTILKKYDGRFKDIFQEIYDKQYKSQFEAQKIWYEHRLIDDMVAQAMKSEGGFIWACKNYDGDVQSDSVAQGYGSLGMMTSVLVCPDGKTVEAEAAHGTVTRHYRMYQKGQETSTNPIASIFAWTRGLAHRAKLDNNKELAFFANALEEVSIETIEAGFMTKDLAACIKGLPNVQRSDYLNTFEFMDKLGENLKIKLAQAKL
#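 IDH1-R132H (0.5 ug/mL) preincubated 30 min with compound, then NADPH (0.016 mM) and alpha-KG (2 mM) added; 80 min at RT, pH 7.5. Remaining NADPH coupled via diaphorase/resazurin to fluorescence (540/590 nm); concentration-response curves normalized to no-enzyme control.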
# HepG2 viability: HepG2 cytotoxicity, counter-screen for TGF-b inhibitors | HepG2 CAGA-GFP viability, ATP luminescence, 18 h | Potency, µM (series often up to 46.1 µM), without a hit: top-dose activity change, negative = cytotoxicity, most hits filed as cytotoxic | 410,000 tested, 0.76% active | AID 588856; further: potency means the concentration at half of the fitted maximal effect
#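 HepG2 CAGA-GFP cells (1000/well, DMEM with 1% FBS) received compound, then TGF-beta at 500 pg/mL final, and were incubated 18 hours at 37 degrees C. Viability was read by CellTiter-Glo luminescence. Media-only wells were set as complete cell-killing and DMSO as no toxicity.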
# ATXN2 expr inh: reduces ATXN2 reporter expression in HEK-293 cells; HEK-293 ATXN2-luciferase reporter, luminescence, 24 h; 360,000 tested, 0.72% active; Potency, µM (top dose mostly 57 µM), inactives show at the top dose activity change, negative = inhibition, actives largely listed as inhibitors; further: potency means the concentration at half of the fitted maximal effect; on the % scale 0 is the no-effect control and ±100 the full control effect; nearly all actives have a fitted effect of over 55% in size
#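 qHTS (up to 57 uM final) was run with 24 h compound exposure of reporter cells at 37 °C. Each well was multiplexed: SteadyGlo luminescence measured ATXN2-luciferase expression after a fluorogenic Gly-Phe-AFC viability readout (25 uM final).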
# TGFb inhibitor: TGF-b pathway inhibition. HepG2 CAGA-GFP TGF-b/SMAD3 reporter, GFP fluorescence, 18 h; TGF-beta stimulated, 500 pg/mL final. Potency, µM (top dose mostly 46.1 µM), inactives show top-dose activity, negative = inhibition, hits mostly inhibitors. 410,000 tested, 1.2% active. AID 588855; further: potency means the concentration at half of the fitted maximal effect; on the % scale 0 is the no-effect control and ±100 the full control effect; nearly all actives have a fitted effect of over 65% in size
#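 HEPG2 CAGA-GFP reporter cells (1000/well, DMEM with 1% FBS) received compounds, then recombinant TGF-beta at 500 pg/mL final for 18 hours at 37 degrees C. Per-cell GFP summed per well was normalised to unstimulated and stimulated DMSO controls before curve fitting.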
# The depositor's hits bear a star; i = inactive; ? = inconclusive; / = no result given; ! = a repeat was not active; [ ] = another dose, or the depositor's remark. Unless noted, the call rests on the fitted dose curve; in most records, active means well fitted curve in the direction sought with a large enough effect; inconclusive means small, poorly fitted or top-dose-only effect, or another doubt; inactive means no such curve, though single readings can be large; an effect the other way counts as inactive or inconclusive.
SMILES,LDHA inh,ATXN viability,IDH1 R132H inh,HepG2 viability,ATXN2 expr inh,TGFb inhibitor
COc1ccc(NC(=O)c2ccc([N+](=O)[O-])o2)cc1,1.2,i,7.4%,-68.4%,3.8%,11.2µM*
Cc1ccc(N/N=C(/Sc2nnnn2-c2ccccc2)C(=O)c2ccccc2)cc1,1.5,i,1.3%,7.2%,-8.8%,?
Cc1ccc(Cn2c(C(=O)O)c(CNCCc3cccs3)c3ccc(C)cc32)cc1,-0.6,?,-6.9%,-6.6%,10.9%,?
CCN1C(=O)c2ccccc2Sc2ccc(C(=O)NCCC(C)C)cc21,-7.2,i,7.1%,-6.6%,-1.5%,0.0%
Cc1cc(C)c(C(=O)c2ccccc2)cc1C(=O)c1ccccc1,0.5,/,/,/,/,/
COc1ccccc1/C=C/C(=O)OCCCN(C)C,-4.1,i,0.2%,-44.7%,9.6%[11.3 µM],-0.7%
Oc1c(C(Nc2ccccn2)c2ccccn2)ccc2cccnc12 (configuration not stated),3.2,?,3.6%,-16.0%,5.01µM*,-19.1%
CCOC(=O)c1[nH]c(C)c(CCC(=O)N2CCN(c3cc(Cl)ccc3C)CC2)c1C,-8.8,?,-13.8%,-26.7%,-8.0%,11.2µM*
COC(=O)c1ccc2nc(-c3ccco3)c(Cc3ccc(C)cc3)n2c1,-1.4,i,/,-0.2%,15.4%,?
O=C(CN1C(=O)c2ccccc2C1=O)OCC(=O)c1ccc(F)cc1,-7.0,i,2.0%,-1.3%,14.1%,0.0%
COc1ccc(N2CCN(C(C)C(=O)N3CCCC3)CC2)cc1 (configuration not stated),-38.0*,i,6.7%,7.3%,-3.4%,?
O=C1C(=Cc2cccs2)C(=O)c2ccccc21,-3.9,i,1.4%,-24.5%,2.3%,-1.9%
CC(CCc1ccccc1)NC(=O)c1cccc(F)c1 (configuration not stated),-5.6,i,5.6%,-44.4%,1.9%,11.2µM*
O=C(Nc1ccccc1Br)c1cnn2c(C(F)F)cc(C3CC3)nc12,1.5,/,/,/,/,/
FC(F)(F)c1cnc(NNC(=S)Nc2ccccc2Cl)c(Cl)c1,-1.1,i,-28.7%,-48.8%,5.97µM*,7.08µM*
Cc1ccc(Nc2ccc3nonc3c2[N+](=O)[O-])cc1Cl,2.6,/,/,/,/,/
COC(=O)c1c(C)oc2ccc(N(C(=O)c3ccncc3)S(=O)(=O)c3ccc(C)cc3C)cc12,-2.6,i,-1.4%,3.9%,?,?
Cc1c(=O)n(OCc2ccc(Cl)cc2)c2ccccc2[n+]1[O-],1.3,i,1.9%,0.8%,-19.1%,18.4%
Oc1ccc(-c2ccc(-c3cc(Nc4cccc(CNC5CC5)c4)n[nH]3)cc2)c(O)c1,/,/,/,/,2.43µM*,/
CCOc1cc(-c2c(C#N)c(N)nc3c2CCc2ccccc2-3)ccc1O,-3.4,?,-13.1%,12.6µM*,43.2%,?
O=C1N/C(=N\S(=O)(=O)Cc2ccccc2)S/C1=C/c1cc([N+](=O)[O-])ccc1O,-37.2*,?,-0.3%,2.3%,/,-15.5%
COc1ccccc1OCC(=O)NNC(=O)C1CCN(c2ncnc3sc(C)c(C)c23)CC1,-3.8,?,-6.3%,-12.6%,/,?
COC1=C(Nc2ccc(O)cc2)C(=O)c2ccccc2C1=O,23.0,?,4.0%,-84.0%,-16.9%,?
CCCCCCC[N+](CC)(CC)CCCCc1ccc(Cl)cc1,0.5,?,-6.3%,-26.1%,22.4µM*!,4.5%
CCCCC[C@H]1CN(Cc2ccccc2)C(=O)[C@@H]1CC(=O)NCc1ccc(OC)cc1,0.6,i,8.4%,-3.0%,-14.8%,10µM*
SMILES,LDHA inh,ATXN viability,IDH1 R132H inh,HepG2 viability,ATXN2 expr inh,TGFb inhibitor
COc1ccccc1CNC(=O)c1ccc(-c2ccccc2Cl)o1,-0.4,i,16.1%,-39.7%,-0.4%,15.8µM*
Cc1cc(C)c2sc(N(CCN(C)C)C(=O)c3c(F)cccc3F)nc2c1,-7.6,i,4.0%,-39.8%,-16.8%,?
COc1ccc(N(CC(=O)NC2CC3CCC2C3)S(=O)(=O)c2ccc(C)cc2)cc1 (configuration not stated),-7.4,i,7.1%,0.3%,1.7%,1.0%
Cc1ccc(C(=O)CN2C(=O)NC3(CCCCC3C)C2=O)s1 (configuration not stated),-4.6,i,-11.2%,-9.4%,/,0.7%
COc1ccccc1CNc1nc(NCc2ccc(NC(C)=O)cc2)c2sccc2n1,1.0,i,/,-78.4%,?,17.8µM*
CCCCNc1nc(NCc2ccccc2)nc2ccccc12,-2.7,31.6µM*,/,/,22.4µM*,/
Cc1[nH]n(-c2ccccc2)c(=O)c1N=Nc1nccs1,3.5,/,3.7%,-26.9%,22.4µM*,?
CCOC(=O)c1sc(NC(=O)c2ccc(C)o2)nc1C,-5.9,i,3.3%,5.01µM*,8.4%,?
CN(C)c1ccc(/C=C/N2C=CCc3c2ccc2ccccc32)cc1,/,/,/,-84.9%,/,7.08µM*
COc1cc(C)c(C(=O)CC(=O)c2c(C)cc(OC)cc2C)c(C)c1,-1.3,i,-5.2%,-63.3%,25.1µM*,5.9%
COc1ccc(-c2nc3ccc(C)cc3c(=O)o2)cc1OC,-7.5,i,-3.5%,-23.4%,-3.0%,18.9%
Cc1cccc(-c2nnc(SCCC(=O)N3CCOCC3)o2)c1,-3.5,i,3.7%,2.9%,-20.0%,0.1%
c1cc(CSc2ccc3c(c2)OCCO3)ccc1CSc1ccc2c(c1)OCCO2,6.1,/,/,/,/,/
COc1ccc(C(=O)COC(=O)[C@H](C)NS(=O)(=O)c2ccc(NC(C)=O)cc2)cc1OC,-5.9,?,1.0%,11.1%,-17.2%,12.0%
NS(=O)(=O)c1ccc(Nc2c([N+](=O)[O-])cncc2[N+](=O)[O-])cc1,-33.5*,i,21.1%,-27.3%,-33.6%,?
CCOC(=O)c1c(N2C(=O)C=CC2=O)sc(C)c1C,-1.8,?,5.6%,-91.8%,?,15.8µM*
O=C1NC(Cc2ccc(O)cc2)c2nc3ccc(F)cc3c(=O)n2-c2cc3ccccc3cc21 (configuration not stated),1.4,14.1µM*,-3.0%,-28.0%,?,?
CCCCNC(=O)c1cc2c(=O)n(CC)c3ccccc3c2s1,-0.6,i,-0.4%,-14.4%,-12.5%,13.0%
O=C(COc1ccc2ccccc2c1CN1CCOCC1)N1CCc2ccccc21,-5.1,i,9.1%,12.6µM*,-17.5%,?
O=C1N/C(=N\S(=O)(=O)c2ccccc2)S/C1=C\c1cc([N+](=O)[O-])ccc1O,-36.4*,i,0.0%,-1.1%,-6.1%,30.1%
